GASC-1 inh: inhibitors of human GASC-1 (JMJD2C) demethylase | inhibition, % at 2.35 µM | Q9H3R0 | AID 2099 | GST-JMJD2C(1-420) H3K9me3 demethylation, DELFIA europium | actives 0.069% (n = 330,000);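 active means more than half of a compound's replicate wells show inhibition beyond 50%, single wells judged on their own value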;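 further: signal counts dimethyl H3K9 product captured on neutravidin plate; 0% = median of DMSO wells and 100% = 0.3 times that DMSO median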
Target sequence (Q9H3R0 1-420 limits assumed): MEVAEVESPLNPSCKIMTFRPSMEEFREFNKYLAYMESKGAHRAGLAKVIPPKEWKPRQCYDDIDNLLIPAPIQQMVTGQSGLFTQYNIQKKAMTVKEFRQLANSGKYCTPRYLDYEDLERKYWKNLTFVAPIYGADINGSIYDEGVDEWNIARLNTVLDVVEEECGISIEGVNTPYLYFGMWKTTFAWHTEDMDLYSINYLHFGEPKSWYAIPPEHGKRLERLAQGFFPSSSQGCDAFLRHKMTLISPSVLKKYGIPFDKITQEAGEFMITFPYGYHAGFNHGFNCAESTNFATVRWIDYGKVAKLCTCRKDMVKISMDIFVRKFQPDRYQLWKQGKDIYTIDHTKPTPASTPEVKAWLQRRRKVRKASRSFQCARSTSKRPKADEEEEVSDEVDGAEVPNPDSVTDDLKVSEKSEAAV
PP5 inh: PP5 (human) phosphatase inhibition; actives 0.18% (n = 320,000); inhibition, % at 6.7 µM; purified PP5c, OMFP substrate fluorescence;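 active means inhibition above the campaign's mean inhibition across all tested compounds plus 3 SD, cut at about 9.5% in these data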;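 further: 0% = DMSO only and 100% = 100 µM cantharidin control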
Rev-erbA mod: modulates human Rev-erb alpha binding to DNA; Rev-erbα–FITC-DNA binding, fluorescence polarization, 90 min; actives 0.79% (n = 370,000); AID 1259318; activity, % at 10 µM;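 active means activity above about 14%, limit read from the data; passing the limit was not always enough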;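 further: 0% = DMSO wells with 35 nM protein and 100% = DMSO wells with 750 nM protein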
PG9 Ab binder: small molecules binding HIV-1 gp120 antibody PG9 | actives 0.43% (n = 360,000) | TR-FRET gp120-PG9 antibody binding | inhibition, % at 6.7 µM; in the data active means inhibition above about 8.5%
PP1 counter: PP1-alpha (human) inhibition in PP5 counter-screen | inhibition, % at 6.7 µM | AID 2235 | purified PP1alpha, OMFP fluorescence | actives 0.9% (n = 320,000);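 active means inhibition above the mean inhibition of all tested compounds plus 3 SD, computed separately for each screening campaign, cut at about 15% in these data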
proKLK7 act: activates the human kallikrein-7 zymogen; actives 0.9% (n = 370,000); purified proKLK7, EDANS-DABCYL substrate fluorescence; 100% is mature enzyme control, 0% vehicle; activation, % at 7 µM;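 active means activation above the mean of all tested compounds plus 3 SD, computed per campaign excluding outliers beyond control limits, cut at about 13% in these data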
Target sequence (P49862 whole entry, looked up): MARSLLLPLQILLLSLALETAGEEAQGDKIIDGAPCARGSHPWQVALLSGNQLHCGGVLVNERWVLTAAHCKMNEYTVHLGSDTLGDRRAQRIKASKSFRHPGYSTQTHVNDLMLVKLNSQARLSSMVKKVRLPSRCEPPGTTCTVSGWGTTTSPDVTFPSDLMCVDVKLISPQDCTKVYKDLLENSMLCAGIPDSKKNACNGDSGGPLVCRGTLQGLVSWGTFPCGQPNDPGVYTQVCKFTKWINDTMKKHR
proKLK7 act conf: proKLK7 activation, confirmation; shares compounds with proKLK7 act; purified proKLK7, EDANS-DABCYL substrate fluorescence; scaled: vehicle 0, mature enzyme 100; activation, % at 7 µM; actives 68% (n = 3,200);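 active means activation, as change over the incubation, above the mean of all tested compounds plus 3 SD, cut at about 13% in these data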
EDANS interfere: optically interferes with EDANS-DABCYL signal, flagging KLK7 hits. shares compounds with proKLK7 act. EDANS-DABCYL substrate fluorescence interference, no enzyme, 4 h; solvent 0%, active enzyme control 100%. activation, % at 7 µM. actives 80% (n = 3,200);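 active means activation above the all-compound mean plus 3 SD, ignoring values outside control-based bounds, cut at about 4.8% in these data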;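 further: value is the 4 h activation minus the activation read at time zero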
K7 EDANS ctr: EDANS fluorescence interference in dose response, no enzyme | shares compounds with proKLK7 act | EDANS-DABCYL peptide fluorescence interference | EC50, µM | actives 20% (n = 250) | AID 720493;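 active means compounds that raise the fluorescence signal in this interference counterscreen, with EC50 at or below 10 µM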;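 further: intact quenched peptide substrate alone read at 355 nm excitation and 520 nm emission; signal is fluorescence gain from T0 to T4 after four hours at room temperature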
The depositor's hits bear a star. Shown are actives, neighbours in structure and some others; about 2.8% of the full set was active somewhere.

Results for O=S(=O)(N[C@@H]1CCCC[C@@H]1N1CCOCC1)c1ccc(Cl)cc1 ?
Rev-erbA mod: -4.2

Results for COc1cccc(-c2cnc3cccnn23)c1 ?
Rev-erbA mod: -0.3; PG9 Ab binder: 0.0; proKLK7 act: 46.1*; proKLK7 act conf: 38.5*; EDANS interfere: 44.7*

Results for COC(=O)C1=CNC=C(C(=O)OC)C1c1ccc(C(=O)OC)cc1 ?
GASC-1 inh: 2.3; PP5 inh: 0.9; Rev-erbA mod: -0.8; PG9 Ab binder: 2.2; PP1 counter: -0.2; proKLK7 act: 12.7*; proKLK7 act conf: 19.3*; EDANS interfere: 13.7*; K7 EDANS ctr: >69.5

How did Cc1cc(C)c2c(c1)OC(O)(C(F)F)CC2=O (centres undefined) do in these assays?
GASC-1 inh: 20.0; PP5 inh: 0.0; Rev-erbA mod: -3.0; PG9 Ab binder: 1.0; PP1 counter: -2.4; proKLK7 act: 0.7

Results for Cc1ccc2cc(S(=O)(=O)NCCC(=O)O)ccc2c1 ?
GASC-1 inh: -14.0; PP5 inh: -1.2; Rev-erbA mod: -2.1; PG9 Ab binder: -1.9; PP1 counter: -0.2; proKLK7 act: -0.3

What do the screens show for `COc1ccc2c(c1)c1ncn(CCN3CCCCC3)c(=O)c1n2C`?
GASC-1 inh: 3.4; PP5 inh: 0.4; Rev-erbA mod: -9.8; PG9 Ab binder: 1.4; PP1 counter: -5.6; proKLK7 act: 16.7*; proKLK7 act conf: 1.3; EDANS interfere: -0.4

Results for Cc1cccn2c(=O)c3cc(C(=O)NCc4ccccc4)c(=N)n(CCCN4CCOCC4)c3nc12 ?
Rev-erbA mod: -3.0; PG9 Ab binder: 0.1; proKLK7 act: 17.7*; proKLK7 act conf: -4.5; EDANS interfere: -1.6

Results for CCOC(=O)Nc1c2ccccc2nc2ccccc12 ?
GASC-1 inh: -2.6; PP5 inh: 2.8; Rev-erbA mod: -0.3; PG9 Ab binder: -35.7; PP1 counter: -0.1; proKLK7 act: 13.8*; proKLK7 act conf: 37.9*; EDANS interfere: 42.6*

What do the screens show for `COC(=O)c1cc(Br)c(=O)n(-c2ccccc2OC)c1`?
GASC-1 inh: 0.6; PP5 inh: -1.5; Rev-erbA mod: -7.0; PG9 Ab binder: 6.1; PP1 counter: -0.8; proKLK7 act: -1.2

How did O=c1nc(-c2ccccc2)cc(-c2ccccc2)[nH]1 do in these assays?
GASC-1 inh: 0.0; PP5 inh: -0.9; Rev-erbA mod: 2.2; PG9 Ab binder: 0.1; PP1 counter: -2.2; proKLK7 act: 5.9

What do the screens show for `Cc1cc(-c2cc(NC(=O)Cc3c[nH]c4ccccc34)ccc2N(C)c2cccnc2)ccc1F`?
Rev-erbA mod: 6.3; PG9 Ab binder: -0.4; proKLK7 act: -1.1

Results for O=C(O)c1cc(-c2ccco2)nc2ccccc12 ?
GASC-1 inh: -4.7; PP5 inh: -1.2; Rev-erbA mod: -1.4; PG9 Ab binder: 0.7; PP1 counter: -5.8; proKLK7 act: 20.7*; proKLK7 act conf: 16.2*; EDANS interfere: 16.0*

What do the screens show for `CCN(CC)S(=O)(=O)c1ccc(C(=O)Nc2nnc(COC)o2)cc1`?
GASC-1 inh: -9.2; PP5 inh: 2.8; Rev-erbA mod: 3.3; PG9 Ab binder: -1.6; PP1 counter: 4.6; proKLK7 act: -0.6

How did COc1ccc(-c2cc(-c3cccs3)c(C#N)c(SCC(=O)NCc3ccco3)n2)cc1 do in these assays?
GASC-1 inh: 0.6; PP5 inh: -1.1; PP1 counter: 6.6

How did COc1cc(/C=C/C(=O)O)cc(OC)c1O do in these assays?
GASC-1 inh: -5.5; PP5 inh: -1.8; Rev-erbA mod: 2.2; PG9 Ab binder: -0.6; PP1 counter: -0.4; proKLK7 act: 20.8*; proKLK7 act conf: 70.0*; EDANS interfere: 79.2*

What do the screens show for `O=C(CN1C(=O)c2cccc3cccc1c23)N1CCN(c2ccccc2)CC1`?
GASC-1 inh: 6.3; PP5 inh: -0.1; Rev-erbA mod: 17.3; PG9 Ab binder: 1.3; PP1 counter: 0.7; proKLK7 act: 0.0

Results for COc1ccc(NC(=O)CCCNS(=O)(=O)c2ccc3[nH]c(=O)oc3c2)cc1OC ?
Rev-erbA mod: -7.9; proKLK7 act: 0.0

Results for CCCC[C@H]1C2CC(OC(=O)Nc3ccccc3C(F)(F)F)C(C2)[C@H]2CCCCN21 (some centres undefined) ?
Rev-erbA mod: -3.8; proKLK7 act: -0.1

What do the screens show for `O=C(CSc1nnc(Cc2cccs2)n1-c1ccccc1)Nc1ccccc1-c1ccccc1`?
Rev-erbA mod: 0.7; proKLK7 act: 0.6

Results for O=c1cc(CN2CCc3ccccc32)c2ccc(O)cc2o1 ?
GASC-1 inh: -8.8; PP5 inh: 0.2; Rev-erbA mod: -2.9; PG9 Ab binder: -0.8; PP1 counter: -0.3; proKLK7 act: 18.8*; proKLK7 act conf: 40.8*; EDANS interfere: 45.1*

What do the screens show for `COc1ccc2oc(-c3ccccc3)cc(=O)c2c1`?
Rev-erbA mod: -8.0; PG9 Ab binder: 0.2; proKLK7 act: 14.1*; proKLK7 act conf: -33.7; EDANS interfere: -29.0

How did O=C(Nc1cccc(O)c1)c1cc2nc(-c3ccccc3)cc(-c3ccccc3)n2n1 do in these assays?
GASC-1 inh: -7.4; PP5 inh: -0.1; Rev-erbA mod: 1.8; PG9 Ab binder: -3.5; PP1 counter: -0.5; proKLK7 act: 95.9*; proKLK7 act conf: -63.4; EDANS interfere: -115.7

Results for COC(=O)CC#C[C@H](C)[C@@H](NS(C)(=O)=O)C1CCCCC1 ?
Rev-erbA mod: -3.1; PG9 Ab binder: 0.3; proKLK7 act: 1.1

Results for CNC(=O)OCc1cocc1COC(=O)NC ?
Rev-erbA mod: -3.6; PG9 Ab binder: 1.0; proKLK7 act: 42.5*; proKLK7 act conf: 0.3; EDANS interfere: 0.3

Results for CN(C)c1ccc(P(=O)(Nc2ccc([N+](=O)[O-])cc2)N2CCOCC2)c(NC(=O)c2cccs2)c1 (centres undefined) ?
GASC-1 inh: -0.9; PP5 inh: -2.3; Rev-erbA mod: -5.7; PG9 Ab binder: -1.4; PP1 counter: 0.8; proKLK7 act: -0.2

What do the screens show for `Cc1ccc2nc(NCC(=O)O)nc(-c3ccccc3)c2c1`?
GASC-1 inh: 1.0; PP5 inh: -1.1; Rev-erbA mod: -0.1; PG9 Ab binder: 2.3; PP1 counter: -0.5; proKLK7 act: 14.2*; proKLK7 act conf: 28.5*; EDANS interfere: 15.5*; K7 EDANS ctr: >69.5

Results for COc1ccc(N2CCN(CCNS(=O)(=O)c3c(C(C)C)cc(C(C)C)cc3C(C)C)CC2)cc1 ?
Rev-erbA mod: -0.9; proKLK7 act: 0.0
